Results on eight molecules are retold here after PubChem BioAssay (Tox21).

Experiment [1] can be described thus: qHTS assay to test for compound auto fluorescence at 535 nm (green) in HEK293 cells (AID 720680). Further: on the % scale 0 is the no-effect control and ±100 the full control effect.
Experiment [2] can be described thus: qHTS assay to test for compound auto fluorescence at 460 nm (blue) in HEK293 cell free culture (AID 720681). Further: potency means the concentration at half of the fitted maximal effect. An outline of the steps: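 Blue fluorescence (Ex 405/Em 460 nm, triamterene-equivalent) was read immediately after pin transfer of compound or DMSO into medium (DMEM, 10% FBS) without cells.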
In general terms: In qHTS, concentration-response curves come from the screen itself.

The nature of experiment [3]: qHTS assay to test for compound auto fluorescence at 535 nm (green) in HEK293 cell free culture (AID 720682). Further: on the % scale 0 is the no-effect control and ±100 the full control effect. The procedure, abridged: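 Cell-free medium (DMEM, 10% FBS) receives compound or DMSO by pintool. Plate read directly at Ex 485/Em 535 nm. Signal converted to fluorescein equivalency.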
The nature of experiment [4]: qHTS assay to test for compound auto fluorescence at 590 nm (red) in HEK293 cell free culture (AID 720683). Further: on the % scale 0 is the no-effect control and ±100 the full control effect. The procedure, abridged:
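Red-channel autofluorescence of compounds in culture medium (DMEM, 10% FBS), no cells, measured at 540/590 nm. Rose Bengal sodium is the reference fluorophore for equivalence.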

Experiment [5] in a line: qHTS assay to test for compound auto fluorescence at 590 nm (red) in HepG2 cell free culture (AID 720684). Further: on the % scale 0 is the no-effect control and ±100 the full control effect. An outline of the steps: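 No cells present: MEM + 10% FBS only. Compound pinned in, red label read (540/590 nm). Activity = fluorescence equivalent to Rose Bengal sodium.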
The nature of experiment [6]: qHTS assay to test for compound auto fluorescence at 460 nm (blue) in HepG2 cell free culture (AID 720685). Further: potency means the concentration at half of the fitted maximal effect. The procedure, abridged: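 Cell-free plates of MEM plus 10% FBS received 23 nL compound or DMSO vehicle; blue-channel (405/460 nm) intensity scored against triamterene as reference fluorophore.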
Experiment [7] can be described thus: qHTS assay to test for compound auto fluorescence at 535 nm (green) in HepG2 cell free culture (AID 720686). Further: on the % scale 0 is the no-effect control and ±100 the full control effect.
The nature of experiment [8]: qHTS assay to test for compound auto fluorescence at 460 nm (blue) in HepG2 cells (AID 720687). Further: potency means the concentration at half of the fitted maximal effect. An outline of the steps: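 Blue-channel autofluorescence (Ex/Em 405/460 nm, triamterene-equivalent) was measured after 1 hr compound exposure at 37 C, 5% CO2. Cells were HepG2, plated overnight at 37 C in MEM plus 10% FBS.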
Experiment [9] has as its target Glucocorticoid receptor (Homo sapiens) (UniProt P04150). The experiment in a line: qHTS assay to identify small molecule agonists of the glucocorticoid receptor (GR) signaling pathway (AID 720691; active means well fitted activation curve with a large enough effect in the signal ratio in the repeat runs, not every such curve was filed as active; the % refers to the signal ratio; further: on the % scale 0 is the no-effect control and ±100 the full control effect). The procedure, abridged: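 Measures GR pathway activation through a GRE-beta-lactamase reporter stably integrated in HeLa cells, with 18 h compound treatment at 37 C and fluorescence detection using a FRET substrate.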

Experiment [10] can be described thus: qHTS assay to identify small molecule antagonists of the glucocorticoid receptor (GR) signaling pathway - cell viability counter screen (AID 720693). Further: on the % scale 0 is the no-effect control and ±100 the full control effect; nearly all actives have a fitted effect of over 55% in size.
The nature of experiment [11]: qHTS assay for identifying genotoxic compounds that show differential cytotoxicity against isogenic chicken DT40 cell lines with known DNA damage response pathways - wild type cell line (AID 743012). Further: on the % scale 0 is the no-effect control and ±100 the full control effect; nearly all actives have a fitted effect of over 60% in size. The procedure, abridged: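 Endpoint: CellTiter-Glo luminescence, 30 min RT. Cells: wild type DT40, 300/well. Exposure: compounds in DMSO, 40 h, 37 C/5% CO2, after ~0.5 h pre-incubation.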

A short description of experiment [12]: qHTS assay for identifying genotoxic compounds that show differential cytotoxicity against isogenic chicken DT40 cell lines with known DNA damage response pathways - Rev3 mutant cell line (AID 743014). Further: nearly all actives have a fitted effect of over 55% in size. Further: potency means the concentration at half of the fitted maximal effect.
The nature of experiment [13]: qHTS assay for identifying genotoxic compounds that show differential cytotoxicity against isogenic chicken DT40 cell lines with known DNA damage response pathways - Rad54/Ku70 mutant cell line (AID 743015). Further: nearly all actives have a fitted effect of over 60% in size. Further: potency means the concentration at half of the fitted maximal effect.
A short description of experiment [14]: qHTS assay to identify small molecule antagonists of the androgen receptor (AR) signaling pathway - cell viability counter screen (AID 743033; further: nearly all actives have a fitted effect of over 45% in size; further: potency means the concentration at half of the fitted maximal effect).
Experiment [15] can be described thus: qHTS assay to identify small molecule antagonists of the androgen receptor (AR) signaling pathway using the MDA cell line - cell viability counter screen (AID 743041; further: on the % scale 0 is the no-effect control and ±100 the full control effect; nearly all actives have a fitted effect of over 45% in size). An outline of the steps: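 Using the breast carcinoma line MDA-kb2 AR-luc, test chemicals were co-incubated with R1881 for 16 h; CellTiter-Fluor reagent, added at 15.5 h, provided a fluorescence measure of live cells.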

For experiment [16], the target named is Androgen receptor (Homo sapiens) (UniProt P10275). The experiment in a line: qHTS assay to identify small molecule antagonists of the androgen receptor (AR) signaling pathway (AID 743035; active means well fitted inhibition curve with a large enough effect in the signal ratio in the repeat runs, not every such curve was filed as active; the % refers to the signal ratio; further: potency means the concentration at half of the fitted maximal effect). The procedure, abridged:
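R1881 agonist challenge of a HEK293 UAS-beta-lactamase AR reporter line in the presence of compound (16 h, 37C); signal taken as FRET fluorescence after 2 h with LiveBLAzer B/G substrate at room temperature.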

Experiment [17] shares this target. The experiment in a line: qHTS assay to identify small molecule agonists of the androgen receptor (AR) signaling pathway using the MDA cell line (AID 743040; further: on the % scale 0 is the no-effect control and ±100 the full control effect; nearly all actives have a fitted effect of over 20% in size). The procedure, abridged: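 Stable MMTV-luciferase reporter in MDA-kb2 cells; note the promoter carries GR as well as AR response elements. 16 h compound treatment, 37C, 0% CO2; ONE-Glo luminescence endpoint.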

The target is the same in experiment [18]. As to the kind of experiment: qHTS assay to identify small molecule antagonists of the androgen receptor (AR) signaling pathway using the MDA cell line (AID 743042; further: on the % scale 0 is the no-effect control and ±100 the full control effect; nearly all actives have a fitted effect of over 55% in size). The procedure, abridged:
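Antagonist mode: compounds plus R1881 agonist added to MDA-kb2 AR-luc cells, incubated 16 h at 37C. Luciferase reporter luminescence quantified, with multiplexed CellTiter-Fluor readout for cell viability.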

Values without a mark were called inactive. Records with an inconclusive call do not appear. Active and inactive are the calls of the source. Unless noted, the call rests on the fitted dose curve; in most records, active means well fitted curve in the direction sought with a large enough effect in the repeat runs; inconclusive means weak or mixed curves; inactive means no such curve, though single readings can be large; an effect the other way counts as inactive or inconclusive.
Tags describe the fitted curve by direction and shape or compound fluorescence and quenching.

Chain of Glucocorticoid receptor (Homo sapiens) (P04150 whole entry, looked up): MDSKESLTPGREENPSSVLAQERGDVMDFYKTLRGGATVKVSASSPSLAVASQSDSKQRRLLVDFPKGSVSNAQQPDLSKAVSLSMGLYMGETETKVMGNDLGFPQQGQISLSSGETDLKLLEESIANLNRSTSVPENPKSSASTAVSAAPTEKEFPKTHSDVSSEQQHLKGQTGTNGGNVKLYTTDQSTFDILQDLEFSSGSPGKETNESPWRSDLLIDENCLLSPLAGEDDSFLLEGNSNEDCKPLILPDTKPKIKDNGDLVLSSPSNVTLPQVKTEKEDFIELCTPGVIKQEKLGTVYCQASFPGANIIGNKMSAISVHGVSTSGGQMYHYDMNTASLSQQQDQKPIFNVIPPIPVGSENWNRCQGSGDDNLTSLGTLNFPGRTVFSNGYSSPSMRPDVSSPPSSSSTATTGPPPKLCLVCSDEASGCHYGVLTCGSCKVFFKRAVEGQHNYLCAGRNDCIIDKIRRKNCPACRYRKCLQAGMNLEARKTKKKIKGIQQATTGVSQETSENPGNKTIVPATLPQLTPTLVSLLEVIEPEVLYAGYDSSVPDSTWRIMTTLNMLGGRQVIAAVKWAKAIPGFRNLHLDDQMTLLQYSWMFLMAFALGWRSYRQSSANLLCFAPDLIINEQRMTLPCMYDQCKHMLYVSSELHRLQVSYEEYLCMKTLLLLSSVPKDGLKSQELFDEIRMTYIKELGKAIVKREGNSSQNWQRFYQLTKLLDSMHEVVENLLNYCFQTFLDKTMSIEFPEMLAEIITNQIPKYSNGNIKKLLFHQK
Chain of Androgen receptor (Homo sapiens) (P10275 whole entry, looked up): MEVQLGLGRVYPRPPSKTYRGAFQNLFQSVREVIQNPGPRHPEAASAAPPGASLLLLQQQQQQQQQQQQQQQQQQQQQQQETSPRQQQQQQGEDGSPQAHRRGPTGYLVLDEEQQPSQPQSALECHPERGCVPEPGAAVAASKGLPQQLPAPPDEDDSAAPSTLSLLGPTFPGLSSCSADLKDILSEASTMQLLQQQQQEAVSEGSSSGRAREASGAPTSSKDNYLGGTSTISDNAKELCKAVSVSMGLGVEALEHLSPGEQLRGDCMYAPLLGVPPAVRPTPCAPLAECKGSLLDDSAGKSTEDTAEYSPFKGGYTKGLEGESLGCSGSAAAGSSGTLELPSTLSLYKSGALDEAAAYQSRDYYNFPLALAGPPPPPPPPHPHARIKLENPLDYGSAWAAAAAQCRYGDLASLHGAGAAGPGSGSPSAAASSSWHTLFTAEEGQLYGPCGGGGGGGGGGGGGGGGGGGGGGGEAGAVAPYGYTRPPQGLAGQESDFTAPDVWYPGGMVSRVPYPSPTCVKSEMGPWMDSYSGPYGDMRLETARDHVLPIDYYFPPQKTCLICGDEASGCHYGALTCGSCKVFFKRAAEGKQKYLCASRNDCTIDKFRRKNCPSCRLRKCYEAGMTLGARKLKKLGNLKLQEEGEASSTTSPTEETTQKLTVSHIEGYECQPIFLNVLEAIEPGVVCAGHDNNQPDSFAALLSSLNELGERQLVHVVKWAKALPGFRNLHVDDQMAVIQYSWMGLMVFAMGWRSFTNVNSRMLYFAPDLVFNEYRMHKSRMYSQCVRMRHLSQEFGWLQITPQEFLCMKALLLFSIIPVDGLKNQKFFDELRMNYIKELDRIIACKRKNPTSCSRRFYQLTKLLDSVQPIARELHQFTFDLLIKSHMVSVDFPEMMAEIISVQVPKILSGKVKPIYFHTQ

Turning to `CC(=O)Oc1cc2c(s1)CCN(C(C(=O)C1CC1)c1ccccc1F)C2` (stereo unspecified), the Potency entry in [1], in experiment [2], in experiment [3], in [4], in [5] and in [6] was “inactive” each time. In addition, the Potency entry in experiment [7], in [8], in experiment [9], in [10], in experiment [11] and in experiment [12] was “inactive” in each case. The Potency entry in experiment [13], in [14] and in experiment [15] was “inactive” throughout.

With `O=C(O)CN(CCN(CC(=O)O)CC(=O)O)CC(=O)O`, the Potency entry in experiment [1], in experiment [2], in experiment [3], in [4], in [5] and in experiment [6] was “inactive” each time. Moreover, the Potency result in [7], in experiment [8], in experiment [10], in experiment [11], in [13] and in experiment [14] was “inactive” each time. For the same molecule, the Potency entry in experiment [15] is “inactive”. For the same molecule, the activity, negative = cytotoxicity in experiment [12] is 5.28% [at 3.82 µM].

Regarding `O=S(=O)(O)c1ccccc1/C=C/c1ccc(-c2ccc(/C=C/c3ccccc3S(=O)(=O)O)cc2)cc1`, the Potency result in experiment [1], in [3], in experiment [4], in [5], in experiment [7] and in [10] was “inactive” each time. Besides, the Potency result in experiment [11], in experiment [13], in experiment [14] and in experiment [15] was “inactive” throughout. Besides, the Potency is 6.31 µM (active) in experiment [2], 6.31 µM [fluorescent] (active) in [6] and 5.62 µM [fluorescent] (active) in experiment [8].

`COC1=C(OC)C(=O)C(CCCCCCCCCCO)=C(C)C1=O`: the Potency entry in experiment [1], in [2], in experiment [3], in experiment [4], in experiment [5] and in [6] was “inactive” in each case. Further, the Potency result in experiment [7], in experiment [8], in experiment [9], in experiment [14], in [15] and in [18] was “inactive” each time. The results for the Potency in [12], in experiment [13] and in experiment [16] were 13.3 µM (active), 10.6 µM (active) and 16.9 µM (active), respectively. Moreover, the result in experiment [17] was inactive.

As for `Cc1cc(C(C#N)c2ccc(Cl)cc2)c(Cl)cc1NC(=O)c1cc(I)cc(I)c1O` (stereo unspecified), the Potency result in experiment [1], in [2], in [3], in [4], in [5] and in experiment [6] was “inactive” throughout. The Potency result in experiment [7], in experiment [8], in [9] and in experiment [14] was “inactive” each time. Further, the Potency in [13] is 26.6 µM (active).

As for `C=Cc1cccc(C)c1`, the Potency result in experiment [1], in [2], in experiment [3], in experiment [4], in experiment [5] and in experiment [6] was “inactive” in each case. Also, the Potency entry in [7], in experiment [8], in [9], in experiment [10], in experiment [11] and in experiment [12] was “inactive” each time. In addition, the Potency result in [13], in experiment [14] and in [15] was “inactive” in each case.

Regarding `CCC(COC(=O)CCS)(COC(=O)CCS)COC(=O)CCS`, the Potency entry in experiment [1], in [2], in experiment [3], in experiment [4], in experiment [5] and in [6] was “inactive” throughout. For the same molecule, the Potency entry in experiment [7], in experiment [8], in [10], in [11], in experiment [14] and in experiment [15] was “inactive” throughout.

As for `Oc1cc(Cl)cc(Cl)c1Cl`, the Potency result in experiment [1], in [2], in experiment [3], in experiment [4], in experiment [5] and in experiment [6] was “inactive” throughout. Moreover, the Potency entry in [7], in experiment [8] and in [9] was “inactive” each time. Further, the Potency in experiment [14] is 50.2 µM (active).
